Results published in PubChem BioAssay AID1159580 (chemical genetic matrix, 2015).
Several values for one entry are separate records, joined by “and”; a condition that tells them apart may be missing. Equal entries are not always repeated. Among all 5,500 compounds or so, about 2,000 (36%) were called active. Not shown: some 18% with an inconclusive outcome. Cut-off read from the data, not from the text of the source: active = normalized growth mostly below about 0.91 (no sharp cut-off); inconclusive = no clear call, values can overlap the other calls; inactive = mostly above about 0.92. The list shows a part of the results.

Test: chemical genetic growth profiling, strain panel (AID 1159580);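 note: tested at 20 µM; growth read once vehicle control cultures reached saturation at 30 °C; 1 = growth at the plate median or of vehicle wells; lower values mean less growth of the strain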
Details: growth OD

Measured: normalized growth

CN(C)CCC(c1ccc(Br)cc1)c1ccccn1 (centres undefined)
inactive: S. cerevisiae deletion strains, locus YKL009W, strain mrt4, active compounds read low 0.99 | S. cerevisiae deletion strains, locus YKL068W, active compounds read low 1.01 | S. cerevisiae deletion strains, locus YKL085W, strain MDH1 (second series), active compounds read low 1.02 | S. cerevisiae deletion strains, locus YKL085W, strain MDH1, active compounds read low 1.02 | S. cerevisiae deletion strains, locus YKL160W, strain elf1, active compounds read low 0.981 | S. cerevisiae deletion strains, locus YKL190W, strain CNB1, active compounds read low 0.995 | S. cerevisiae deletion strains, locus YKR001C, strain vps1, active compounds read low 0.964 | S. cerevisiae deletion strains, locus YKR026C, strain gcn3, active compounds read low 0.986 | S. cerevisiae deletion strains, locus YLL001W, strain dnm1, active compounds read low 0.998 | S. cerevisiae deletion strains, locus YLL026W, active compounds read low 0.987 | S. cerevisiae deletion strains, locus YLL041C, strain sdh2, active compounds read low 0.981 | S. cerevisiae deletion strains, locus YLR027C, strain aat2, active compounds read low 0.99 | S. cerevisiae deletion strains, locus YLR039C, strain RIC1, active compounds read low 0.999 | S. cerevisiae deletion strains, locus YLR058C, strain SHM2, active compounds read low 0.991 | S. cerevisiae deletion strains, locus YLR102C, strain apc9, active compounds read low 0.992 | S. cerevisiae deletion strains, locus YLR113W, strain HOG1, active compounds read low 1.01 | S. cerevisiae deletion strains, locus YLR221C, strain rsa3, active compounds read low 0.999 | S. cerevisiae deletion strains, locus YLR258W, strain gsy2, active compounds read low 0.969 | S. cerevisiae deletion strains, locus YLR262C, strain YPT6 (second series), active compounds read low 0.999 | S. cerevisiae deletion strains, locus YLR262C, strain YPT6, active compounds read low 1.03 | S. cerevisiae deletion strains, locus YLR268W, strain sec22, active compounds read low 0.956 | S. cerevisiae deletion strains, locus YLR320W, strain mms22, active compounds read low 1.03 | S. cerevisiae deletion strains, locus YLR330W, strain CHS5, active compounds read low 0.992 | S. cerevisiae deletion strains, locus YLR342W, strain FKS1 (second series), active compounds read low 0.985 | S. cerevisiae deletion strains, locus YLR342W, strain FKS1, active compounds read low 0.986 | S. cerevisiae deletion strains, locus YLR357W, strain rsc2, active compounds read low 0.972 | S. cerevisiae deletion strains, locus YLR370C, strain arc18, active compounds read low 0.982 | S. cerevisiae deletion strains, locus YLR371W, strain rom2, active compounds read low 0.989 | S. cerevisiae deletion strains, locus YLR384C, strain iki3, active compounds read low 0.989 | S. cerevisiae deletion strains, locus YLR418C, strain cdc73, active compounds read low 0.95 | S. cerevisiae deletion strains, locus YML016C, strain PPZ1, active compounds read low 0.986 | S. cerevisiae deletion strains, locus YML032C, strain rad52, active compounds read low 0.966 | S. cerevisiae deletion strains, locus YML120C, strain ndi1, active compounds read low 0.981 | S. cerevisiae deletion strains, locus YML124C, strain tub3, active compounds read low 0.987 | S. cerevisiae deletion strains, locus YMR058W, strain fet3, active compounds read low 1.01 | S. cerevisiae deletion strains, locus YMR078C, strain ctf18, active compounds read low 0.974 | S. cerevisiae deletion strains, locus YMR125W, strain sto1, active compounds read low 0.936 | S. cerevisiae deletion strains, locus YMR129W, active compounds read low 0.982 | S. cerevisiae deletion strains, locus YMR205C, strain PFK2, active compounds read low 0.997 | S. cerevisiae deletion strains, locus YMR223W, strain ubp8, active compounds read low 1.01 | S. cerevisiae deletion strains, locus YMR231W, strain pep5, active compounds read low 0.978 | S. cerevisiae deletion strains, locus YMR263W, strain SAP30, active compounds read low 0.976 | S. cerevisiae deletion strains, locus YMR307W, strain GAS1, active compounds read low 1.01 | S. cerevisiae deletion strains, locus YNL067W, strain RPL9B, active compounds read low 0.977 | S. cerevisiae deletion strains, locus YNL071W, strain lat1, active compounds read low 0.98 | S. cerevisiae deletion strains, locus YNL128W, strain TEP1, active compounds read low 0.988 | S. cerevisiae deletion strains, locus YNL153C, strain GIM3, active compounds read low 0.981 | S. cerevisiae deletion strains, locus YNL175C, strain NOP13, active compounds read low 1 | S. cerevisiae deletion strains, locus YNL183C, strain NPR1, active compounds read low 0.942 | S. cerevisiae deletion strains, locus YNL197C, strain WHI3, active compounds read low 1.01 | S. cerevisiae deletion strains, locus YNL209W, strain ssb2, active compounds read low 0.993 | S. cerevisiae deletion strains, locus YNL224C, strain SQS1, active compounds read low 1 | S. cerevisiae deletion strains, locus YNL233W, strain BNI4, active compounds read low 0.988 | S. cerevisiae deletion strains, locus YNL248C, strain rpa49, active compounds read low 0.952 | S. cerevisiae deletion strains, locus YNL250W, strain rad50, active compounds read low 0.978 | S. cerevisiae deletion strains, locus YNL271C, strain bni1, active compounds read low 0.984 | S. cerevisiae deletion strains, locus YNL298W, strain CLA4, active compounds read low 0.985 | S. cerevisiae deletion strains, locus YNL307C, strain MCK1, active compounds read low 0.989 | S. cerevisiae deletion strains, locus YNL322C, strain KRE1 (second series), active compounds read low 0.971 | S. cerevisiae deletion strains, locus YNL322C, strain KRE1, active compounds read low 0.991 and 1.02 | S. cerevisiae deletion strains, locus YNR049C, strain mso1, active compounds read low 0.968 | S. cerevisiae deletion strains, locus YNR052C, strain pop2, active compounds read low 0.989 | S. cerevisiae deletion strains, locus YOL006C, strain TOP1, active compounds read low 0.973 | S. cerevisiae deletion strains, locus YOL012C, strain htz1 0.603 | S. cerevisiae deletion strains, locus YOL147C, strain pex11, active compounds read low 0.983 | S. cerevisiae deletion strains, locus YOR001W, strain rrp6, active compounds read low 0.986 | S. cerevisiae deletion strains, locus YOR061W, strain CKA2, active compounds read low 0.99 | S. cerevisiae deletion strains, locus YOR069W, strain VPS5, active compounds read low 0.992 | S. cerevisiae deletion strains, locus YOR070C, strain gyp1, active compounds read low 0.99 | S. cerevisiae deletion strains, locus YOR080W, strain dia2, active compounds read low 0.975 | S. cerevisiae deletion strains, locus YOR083W, strain WHI5 (second series), active compounds read low 1.01 | S. cerevisiae deletion strains, locus YOR083W, strain WHI5, active compounds read low 0.928 | S. cerevisiae deletion strains, locus YOR106W, strain vam3, active compounds read low 0.966 | S. cerevisiae deletion strains, locus YOR136W, strain idh2, active compounds read low 1 | S. cerevisiae deletion strains, locus YOR144C, strain elg1, active compounds read low 0.99 | S. cerevisiae deletion strains, locus YOR184W, strain ser1, active compounds read low 0.98 | S. cerevisiae deletion strains, locus YOR231W, strain MKK1, active compounds read low 0.986 | S. cerevisiae deletion strains, locus YOR265W, strain rbl2, active compounds read low 0.99 | S. cerevisiae deletion strains, locus YOR270C, strain vph1, active compounds read low 0.981 | S. cerevisiae deletion strains, locus YOR290C, strain snf2, active compounds read low 0.97 | S. cerevisiae deletion strains, locus YOR316C, strain cot1, active compounds read low 0.987 | S. cerevisiae deletion strains, locus YPL051W, strain arl3, active compounds read low 0.991 | S. cerevisiae deletion strains, locus YPL055C, strain LGE1, active compounds read low 1 and 1.01 | S. cerevisiae deletion strains, locus YPL078C, strain atp4, active compounds read low 0.985 | S. cerevisiae deletion strains, locus YPL106C, strain sse1, active compounds read low 0.936 | S. cerevisiae deletion strains, locus YPL240C, strain hsp82, active compounds read low 0.991 | S. cerevisiae deletion strains, locus YPL241C, strain CIN2, active compounds read low 0.992 and 1.01 | S. cerevisiae deletion strains, locus YPL256C, strain CLN2, active compounds read low 0.96 | S. cerevisiae deletion strains, locus YPR119W, strain clb2, active compounds read low 0.998 | S. cerevisiae deletion strains, locus YPR141C, strain kar3, active compounds read low 0.979 | S. cerevisiae deletion strains, locus YPR163C, strain tif3, active compounds read low 0.987 | S. cerevisiae deletion strains, locus YPR167C, strain met16, active compounds read low 0.987 | S. cerevisiae deletion strains, strain wtn01, active compounds read low 0.95 | S. cerevisiae strains, strain wild type, active compounds read low 0.987
